Screens: PubChem BioAssay, National Center for Advancing Translational Sciences (NCATS)
Pf growth 48h – P. falciparum growth inhibition at 48 hours (one generation); P. falciparum luciferase growth in erythrocytes, 48 h; Potency, µM (series often up to 28.7 µM), for inactives: at the highest dose activity change, negative = inhibition, hits mostly inhibitors; 310,000 tested, 5.9% active; further: potency means the concentration at half of the fitted maximal effect; on the % scale 0 is the no-effect control and ±100 the full control effect
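Read-out is firefly luciferase luminescence from an integrated reporter in P. falciparum, so falling signal marks reduced parasite growth. Infected erythrocytes were at 2% hematocrit and 0.1% parasitemia (final) in Albumax-supplemented RPMI 1640.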
Shiga toxin inh – blocks Shiga toxin action in Vero cells. Vero cells, Shiga toxin protein synthesis inhibition reporter. inhibition, % at 38.7 µM. 290,000 tested, 9.2% active. AID 2315; in the data active means inhibition mostly above about 28%, no sharp cut-off; inactive means mostly below about 43%; further: 0% is about no effect
Cycloheximide cs – counter-screen hit for Shiga toxin inhibitors, cycloheximide | cell reporter, cycloheximide protein synthesis inhibition counterscreen | max response, % | 300,000 tested, 12% active; in the data active means max response mostly above about 13%, no sharp cut-off; inactive means mostly below about 14%; further: read at 38.3 µM for the half of the compounds with a filed dose; 0% is about no effect
Sm TGR block – inhibitors of Schistosoma mansoni thioredoxin glutathione reductase; Q962Y6; purified TGR, DTNB reduction, TNB absorbance 405 nm; Potency, µM (top dose mostly 114 µM), for the others: top-dose activity change, negative = inhibition, hits mostly inhibitors; 360,000 tested, 3% active; further: potency means the concentration at half of the fitted maximal effect; on the % scale 0 is the no-effect control and ±100 the full control effect; nearly all actives have a fitted effect of over 60% in size
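Kinetic colorimetric format: TGR-catalysed, NADPH-driven DTNB reduction monitored via TNB absorbance. Enzyme dispensed at 20 nM; compound exposure 15 min at room temperature before reaction start.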
Pf growth 96h – P. falciparum growth inhibition at 96 hour, primary screen for plastid delayed-death inhibitors. P. falciparum luciferase reporter growth, 96 h. Potency, µM (highest dose often 28.7 µM), for the others: at the highest dose activity change, negative = inhibition, actives largely listed as inhibitors. 320,000 tested, 6.9% active. AID 504834; further: potency means the concentration at half of the fitted maximal effect; on the % scale 0 is the no-effect control and ±100 the full control effect
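Erythrocytes infected with luciferase-expressing P. falciparum were dispensed at 2% hematocrit and 0.05% parasitemia (final), then incubated with compounds 96 hours at 37 C in 5% CO2. Luminescence after detection reagent addition reported growth.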
NS1 inh – influenza NS1 inhibition; Potency, µM (doses to about 46.1 µM), for the others: top-dose activity, positive = more growth; 270,000 tested, 0.4% active; AID 2326; calls by dose curve; further: potency means the concentration at half of the fitted maximal effect; actives are rising curves; nearly all actives have a fitted effect of over 50% in size
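OD600 was taken as the measure of yeast growth restored by compound in an NS1-expressing S. cerevisiae strain. Cells had been washed out of glucose medium and diluted 1:100 into galactose -URA medium, pH 6.0.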
Active calls of the source: *; ? = inconclusive; / = no result shown. An excerpt weighted towards active compounds, which were near 21% of everything screened. Unless noted, the call rests on the fitted dose curve; in most records, active means well fitted curve in the direction sought with a large enough effect; inconclusive means small, poorly fitted or top-dose-only effect, or another doubt; inactive means no such curve, though single readings can be large; an effect the other way counts as inactive or inconclusive.

SMILES	Pf growth 48h	Shiga toxin inh	Cycloheximide cs	Sm TGR block	Pf growth 96h	NS1 inh
O=C(O)c1ccc(N/N=C/c2ccncc2)cc1	173%	35*	25*	4%	34%	-2%
Cc1nn(-c2ccccc2)c2nc(-c3ccncc3)cc(C(=O)NCc3ccco3)c12	3.7µM*	2	2	45µM*	10µM*	7%
COc1ccnc(Oc2ccccc2)c1C#N	30%	-16	-1	-22%	0%	-9%
CCc1ccc(NC(=S)NC2CC3CCCC(C2)N3Cc2ccccc2)cc1 (stereo not drawn)	6.6µM*	11	8	/	?	8%
O=C(NCc1cccs1)c1nn(-c2ccccc2)nc1CO	/	/	/	2%	/	/
N#C/C(=C/c1cccn1-c1cccc(C(=O)O)c1)c1ccc(F)cc1	0%	-4	-1	5%	0%	11%
O=C(CN1CCc2ccccc2C1)N1CCN(S(=O)(=O)c2ccccc2)CC1	-9%	-8	-1	3%	-19%	3%
COCCN1C=C(C(=O)OC)C(c2ccccc2Cl)C(C(=O)OC)=C1	?	-3	-4	0%	-13%	/
COc1ccc(-c2nnc(-c3cccnc3)o2)cc1	111%	62*	28*	12%	42%	-63%
CCOc1cc(CNc2ccc(N3CCCCC3)cc2)cc(Br)c1OCC(=O)NC(C)(C)C	?	22	14*	-17%	13µM*	-27%
Cc1nn(C)c2c1c(C(F)(F)F)cc(=O)n2CC(=O)NCCC(C)C	/	/	/	-7%	/	/
O=C(COc1ccc(Cl)cc1)NCc1nnc(SCC(=O)N2CCCCCC2)o1	-2%	-6	8	5%	?	/
Cc1ccc2occ(/C=N/NC(=O)c3ccccc3Br)c(=O)c2c1	23%	-19	-1	3%	4.7µM*	-2%
CCc1nc2c(c(=O)[nH]1)C(CC)(CC)Cc1ccccc1-2	0%	-10	-3	-2%	-4%	4%
CC(C)(C)c1cc(CNC2CS(=O)(=O)C[C@@H]2O)cc(C(C)(C)C)c1O (stereo partly drawn)	46%	2	-1	1.6µM*	4%	-13%
Cn1c(=O)c2c(nc3sccn32)n(C)c1=O	1%	11	20*	-6%	-25%	0%
O=C(Nc1ccc(Cl)cc1C(=O)O)c1ccc2c(c1)C(=O)N(Cc1ccco1)C2=O	-5%	-4	-4	50µM*	11%	-34%
Cc1cc(C)c(Nc2ncccc2C(=O)O)c(C)c1	9%	-19	-2	0%	16%	1%
Cc1ccc2c(Cl)c(C(=O)NCC(c3ccco3)N3CCCC3)sc2c1 (stereo not drawn)	?	-4	6	-16%	?	-2%
O=C(NNC(=O)c1cccs1)c1ccc(Cl)nc1	19%	/	/	-4%	32%	/
Cn1c(=O)c2nc(Cl)c(-c3ccccc3)nc2n(C)c1=O	4.1µM*	-6	0	-16%	?	-33%
COc1ccc(CCc2nnc(CCC(=O)N(C)Cc3ccnc4ccccc34)o2)cc1	-19%	23*	30*	-6%	?	-3%
C=CCOC(=O)C1=C[C@@H](c2ccc3c(c2)OCO3)C[C@@H](OCc2ccc(CO)cc2)O1	?	82*	19*	40µM*	?	-6%
CSCCC(NC(=O)c1ccccc1Cl)C(=O)N1CCCCC1 (stereo not drawn)	2%	/	/	-8%	-25%	/
Cc1occc1-c1nnc(SCC(=O)N2CCc3ccccc32)o1	-16%	42	1	25µM*	5.2µM*	-6%
SMILES	Pf growth 48h	Shiga toxin inh	Cycloheximide cs	Sm TGR block	Pf growth 96h	NS1 inh
CN(C)C(=O)c1nnsc1Sc1ccc(Cl)cc1	0%	51*	26*	1%	37%	/
Cc1cccc(/C(N)=N/OC(=O)Cc2cccc3ccccc23)c1	-25%	28	20*	32%	?	-50%
Cn1cccc1C(=O)OCc1cc(Cl)cc2c1OCOC2	75%	145*	62*	-1%	211%	-12%
COc1ccccc1N1CCN(Cc2nc(-c3ccc(F)cc3)oc2C)CC1	?	14	6	0%	?	-6%
Cc1ccc(-c2cc(C(=O)NC3CCCCC3)no2)cc1	70%	17	20*	10%	46%	-62%
O=C(CSc1nnc(Cc2cccs2)n1CCc1ccccc1)N1CCCc2ccccc21	9.3µM*	-22	12	-4%	/	-4%
CC(C)C(=O)N/N=C/c1ccc(OCc2ccccc2)cc1	18%	27	3	13%	59%	-65%
O=C(Nc1ccncc1)C1CCN(S(=O)(=O)c2ccccc2)CC1	?	/	/	-2%	-15%	/
CCN(CC(=O)Nc1cccc(C(C)=O)c1)S(=O)(=O)c1ccccc1	?	3	-2	?	9.3µM*	6%
CCOc1ccc(NC(=O)CN2C(C(=O)OC)=C(c3ccccc3)c3cc(Cl)ccc3S2(=O)=O)cc1	/	/	/	8%	/	/
S=C(NCc1ccco1)Nc1ccc(Br)cc1Cl	38%	28	18*	?	32%	-5%
O=C(NNC(=S)NCCc1ccccc1)c1ccc(Br)s1	4%	-2	-1	-1%	9.3µM*	2%
Cc1ccc(N2C(=O)NC(=O)/C(=C\c3ccc([N+](=O)[O-])o3)C2=O)cc1	-4%	-17	-2	8.9µM*	-19%	/
COc1cccc(C(=O)Nc2ccccc2-c2nc(-c3ccc(C)cc3)no2)c1	/	/	/	1%	/	/
COc1cnc(-c2ccccn2)nc1Sc1ccc(Cl)cc1	2.3µM*	-13	-2	7%	1.7µM*	6%
COc1ccc(C(=O)OC2=C(C(=O)c3ccccc3)N(C)S(=O)(=O)c3ccccc32)cc1OC	/	/	/	0%	/	/
Cc1cc(C(=O)N/N=C/c2ccc3ccccc3c2)n[nH]1	14%	30*	23*	-1%	?	2%
CC(=O)Nc1sc(N/N=C/c2ccccc2F)nc1-c1ccc(C)cc1	8.3µM*	92*	42*	32µM*	?	25%
C/C(=N\Nc1nncc2ccccc12)c1ccc(OCC(=O)N(C)C)cc1	-14%	138*	44*	8%	6%	-11%
COc1ccccc1N1CCN(S(=O)(=O)c2ccc(-n3cnnn3)c(C)c2)CC1	-4%	-7	-1	5%	1.7µM*	6%
CC(=O)Nc1sc(N/N=C/c2ccc(O)cc2)nc1-c1ccc(C)cc1	?	15	11	-18%	?	5%
CCCC(C(=O)NC(C)(C)C)N(CCN1CCOCC1)C(=O)CNS(=O)(=O)c1ccccc1 (stereo not drawn)	2%	-8	-2	9%	-2%	3%
